Results published in PubChem BioAssay (NCATS).
Results filed as inconclusive are left out. Activity calls are given as the source filed them. The call rests on the fitted dose curve; in most records, active means well fitted curve in the direction sought with a large enough effect; inconclusive means small, poorly fitted or top-dose-only effect, or another doubt; inactive means no such curve, though single readings can be large; an effect the other way counts as inactive or inconclusive.

Tests used:
NIH3T3 = experiment: qHTS assay to identify novel small-molecules to repurpose for Merkel cell carcinoma treatment (AID 1296009); conditions: MCC and control cell lines, CellTiter-Glo viability, 72 h; at 44.8 µM (top of the series) unless noted; further: nearly all actives have a fitted effect of over 60% in size
Procedure, shortened: (§1)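 Cells were treated for 72 hr at 37 degree celsius with compounds in 8- or 11-point dose response. Viability was read by CellTiter-Glo luminescence, normalized to no-cell (cytotoxicity) and DMSO controls.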

UISO = experiment: as above; conditions: MCC and control cell lines, CellTiter-Glo viability, 72 h; series mostly up to 46 µM
Procedure, shortened: as §1

WaGa = experiment: as above; conditions: MCC and control cell lines, CellTiter-Glo viability, 72 h; series mostly up to 46 µM
Procedure, shortened: as §1

C33A = experiment: Primary qHTS to identify gynecologic anti-cancer compounds using libraries of approved drugs and bioactive compounds (AID 1345084); conditions: Gynecologic cancer cell panel viability, ATPlite luminescence, 48 h; series mostly up to 57.5 µM; further: nearly all actives have a fitted effect of over 55% in size
Procedure, shortened: (§2)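 Cell viability after 48 h drug treatment, ATPlite luminescence readout; five doses.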

CAOV3 = experiment: as above; conditions: Gynecologic cancer cell panel viability, ATPlite luminescence, 48 h; series mostly up to 57.5 µM
Procedure, shortened: as §2

CASKI = experiment: as above; conditions: Gynecologic cancer cell panel viability, ATPlite luminescence, 48 h; series mostly up to 57.5 µM
Procedure, shortened: as §2

Es-2 = experiment: as above; conditions: Gynecologic cancer cell panel viability, ATPlite luminescence, 48 h; series mostly up to 57.5 µM
Procedure, shortened: as §2

HeLa = experiment: as above; conditions: Gynecologic cancer cell panel viability, ATPlite luminescence, 48 h; series mostly up to 57.5 µM
Procedure, shortened: as §2

Hek293T = experiment: as above; conditions: Gynecologic cancer cell panel viability, ATPlite luminescence, 48 h, control line for the selectivity index; series mostly up to 57.5 µM
Procedure, shortened: as §2

JEG-3 = experiment: as above; conditions: Gynecologic cancer cell panel viability, ATPlite luminescence, 48 h; series mostly up to 57.5 µM
Procedure, shortened: as §2

OV90 = experiment: as above; conditions: Gynecologic cancer cell panel viability, ATPlite luminescence, 48 h; series mostly up to 57.5 µM
Procedure, shortened: as §2

PA-1 = experiment: as above; conditions: Gynecologic cancer cell panel viability, ATPlite luminescence, 48 h; series mostly up to 57.5 µM
Procedure, shortened: as §2

SKOV3 = experiment: as above; conditions: Gynecologic cancer cell panel viability, ATPlite luminescence, 48 h; series mostly up to 57.5 µM
Procedure, shortened: as §2

Tov-21-G = experiment: as above; conditions: Gynecologic cancer cell panel viability, ATPlite luminescence, 48 h; series mostly up to 57.5 µM
Procedure, shortened: as §2

Tov112D = experiment: as above; conditions: Gynecologic cancer cell panel viability, ATPlite luminescence, 48 h; series mostly up to 57.5 µM
Procedure, shortened: as §2

[1] = Drug repurposing screens with cells derived from glioblastoma tumor samples (AID 1345199); conditions: GBM patient neurospheres viability, ATP luminescence, 48 h; further: nearly all actives have a fitted effect of over 40% in size
Procedure, shortened: (§3)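 Four patient lines of CD133+ GBM neurospheres were screened at several concentrations; hits were retested in those lines plus three slower-growing GBM lines, using 48-hour treatment and ATP-based viability.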

astro = experiment: as above; conditions: viability, ATP luminescence, 48 h; series mostly up to 45.9 µM
Procedure, shortened: as §3

[2] = at 45.9 µM (top of the series), tumour line B
[3] = at 45.9 µM (top of the series), tumour line D
[4] = at 46 µM (top of the series), tumour line A
[5] = at 46.1 µM (top of the series), tumour line C
On the % scale 0 is the no-effect control and ±100 the full control effect.

CC(C[N+](C)(C)C)OC(N)=O (centres undefined)
inactive: outcome (NIH3T3) | Potency (UISO) | Potency (WaGa) | Potency (C33A) | Potency (CAOV3) | Potency (CASKI) | Potency (Es-2) | Potency (HeLa) | Potency (Hek293T) | Potency (JEG-3) | Potency (OV90) | Potency (PA-1) | Potency (SKOV3) | Potency (Tov-21-G) | Potency (Tov112D) | activity, negative = cell killing [1, 2] -0.814% | activity, negative = cell killing [1, 3] 5.66% | activity, negative = cell killing [1, 4] -20.4% | activity, negative = cell killing [1, 5] 5.23% | Potency (astro)

Cc1[nH]c(=O)c(C#N)cc1-c1ccc2nccn2c1
inactive: outcome (NIH3T3) | Potency (UISO) | Potency (WaGa) | Potency (C33A) | Potency (CAOV3) | Potency (CASKI) | Potency (Es-2) | Potency (HeLa) | Potency (Hek293T) | Potency (JEG-3) | Potency (OV90) | Potency (PA-1) | Potency (SKOV3) | Potency (Tov-21-G) | Potency (Tov112D) | activity, negative = cell killing [1, 2] -4% | activity, negative = cell killing [1, 3] 0.316% | activity, negative = cell killing [1, 4] -27% | activity, negative = cell killing [1, 5] -6.47% | Potency (astro)

O=C(O)COCCN1CCN(C(c2ccccc2)c2ccc(Cl)cc2)CC1 (centres undefined)
inactive: outcome (NIH3T3) | Potency (UISO) | Potency (WaGa) | Potency (C33A) | Potency (CAOV3) | Potency (CASKI) | Potency (Es-2) | Potency (HeLa) | Potency (Hek293T) | Potency (JEG-3) | Potency (OV90) | Potency (PA-1) | Potency (SKOV3) | Potency (Tov-21-G) | Potency (Tov112D) | activity, negative = cell killing ([1]; at 20 µM (top of the series), tumour line C) -26.4% | activity, negative = cell killing ([1]; at 21.2 µM (top of the series), tumour line B) -3.42% | activity, negative = cell killing ([1]; at 21.2 µM (top of the series), tumour line D) -18.8% | activity, negative = cell killing ([1]; at 21.3 µM (top of the series), tumour line A) -26.6% | Potency (astro)

CCCn1c(=O)c2[nH]c(C34CC5CC3C[C@@H](C5)C4)nc2n(CCC)c1=O
inactive: Potency (UISO) | Potency (WaGa)

CC(C)(C)OC(=O)CN(Cc1ccc(Cl)cc1)Cc1ccc([N+](=O)[O-])s1
inactive: Potency (UISO) | Potency (WaGa)

CCN(c1ccccc1)c1cc(NC)[n+](C)c(C)n1
inactive: Potency (UISO) | Potency (WaGa)

COc1ccc(COc2cc3oc(=O)c4cc(C(C)O)ccc4c3cc2OC)cc1 (centres undefined)
inactive: Potency (UISO)

Cc1cc(SCc2sc(-c3ccc(C(F)(F)F)cc3)nc2C)ccc1OCC(=O)O
inactive: outcome (NIH3T3) | Potency (UISO) | Potency (WaGa) | Potency (CAOV3) | Potency (CASKI) | Potency (Es-2) | Potency (HeLa) | Potency (Hek293T) | Potency (JEG-3) | Potency (OV90) | Potency (PA-1) | Potency (SKOV3) | Potency (Tov-21-G) | Potency (Tov112D)

CC(C)(C)NCC(O)c1ccc(O)c(CO)c1 (centres undefined)
inactive: outcome (NIH3T3) | Potency (UISO) | Potency (WaGa) | Potency (C33A) | Potency (CASKI) | Potency (Es-2) | Potency (HeLa) | Potency (Hek293T) | Potency (JEG-3) | Potency (OV90) | Potency (PA-1) | Potency (Tov-21-G) | Potency (Tov112D) | activity, negative = cell killing [1, 2] -3.69% | activity, negative = cell killing [1, 3] -16.6% | activity, negative = cell killing [1, 4] -18.1% | activity, negative = cell killing [1, 5] -6.46% | Potency (astro)
